Assay outcomes from PubChem.
A selection: hits, their analogues and other compounds. The true share with any hit is near 27%.
CYP2C9 activ: activators of human CYP2C9 | recombinant CYP2C9, luciferin-H conversion, luminescence; hits give high values; factor 1 = untreated enzyme, 0 = blocked | AID 1024 | actives 1.4% (n = 96,000) | activation factor at 5 µM | P11712;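 active means activation factor of 2 or more for CYP2C9 at a 5 µM dose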
Target sequence (P11712 whole entry, looked up): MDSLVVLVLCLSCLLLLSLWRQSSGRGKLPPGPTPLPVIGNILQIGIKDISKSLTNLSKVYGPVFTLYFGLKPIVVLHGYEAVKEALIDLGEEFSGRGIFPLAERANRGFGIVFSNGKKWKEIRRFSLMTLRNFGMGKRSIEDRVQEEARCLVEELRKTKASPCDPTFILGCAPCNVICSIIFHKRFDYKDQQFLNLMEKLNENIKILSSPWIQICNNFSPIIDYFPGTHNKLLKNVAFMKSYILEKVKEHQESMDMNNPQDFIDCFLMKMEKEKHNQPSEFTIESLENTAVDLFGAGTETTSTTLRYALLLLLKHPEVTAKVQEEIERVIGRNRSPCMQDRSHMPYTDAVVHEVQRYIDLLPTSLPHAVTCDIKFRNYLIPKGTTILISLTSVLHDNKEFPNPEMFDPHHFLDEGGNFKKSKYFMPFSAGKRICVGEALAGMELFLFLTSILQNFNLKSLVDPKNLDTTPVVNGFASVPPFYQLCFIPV
Cav32 inh: human Cav3.2 channel inhibition, primary screen; O95180; Cav3.2-expressing cells, Fluo-4 calcium fluorescence FDSS; hits give low values; B-score at 10 µM; actives 4% (n = 100,000); AID 449739;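 active means single-dose well whose peak fluorescence ratio is a statistical outlier from its plate by either plate-standardised score or position-corrected B-score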
CYP2C9 inh: inhibitors of human CYP2C9 | CYP2C9 Supersomes, luciferin-H conversion, luminescence | inhibition, % at 5 µM | actives 20% (n = 96,000);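 active means blocking of liver enzyme CYP2C9 beyond about 50% at 5 µM, limit read from the data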
CYP2C19 activ: cytochrome P450 2C19 (human) activation; P33261; recombinant CYP2C19, luciferin-H EGE luminescence; hits give high values; 0 = fully inhibited enzyme, 1 = untreated enzyme; activation factor at 5 µM; 96,000 tested, under 10 active; AID 1025;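 active means activation factor of at least 2 at 5 µM in the primary screen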
Pyk2 oligo antag: antagonists of human Pyk2 oligomerization. Q14289. Q293 cells, Pyk2 FERM NanoBiT luminescence; hits give low values. z-score (the deposit names both 25 µM and 10 µM). actives 0.83% (n = 99,000). AID 1347419;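 active means Z-score of -3 or lower, scaled per plate to the spread of control and sample wells; inactive means z-score above -3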;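 further: negative z-score means lost luminescence so less FERM oligomerization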
CYP2C19 inh: inhibitors of human CYP2C19; actives 21% (n = 96,000); AID 778; inhibition, % at 5 µM; CYP2C19 Supersomes, luciferin-H EGE luminescence, 30 min;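 active means CYP2C19 inhibition above a set limit at 5 µM in the primary screen, cut at about 50% in these data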
A number is an active result; i = inactive; nt = no result given.

SMILES	CYP2C9 activ	Cav32 inh	CYP2C9 inh	CYP2C19 activ	Pyk2 oligo antag	CYP2C19 inh
Cc1[nH]cnc1CSCCN	i	nt	73.6	i	i	i
O=c1ccc(Oc2nc(N3CCCCC3)nc(N3CCCCC3)n2)n[nH]1	i	i	i	i	i	i
Cc1cccc(CC(=O)NCCn2c(C)cc3ccccc32)c1	nt	i	nt	nt	nt	nt
COc1ccc(NC(=S)NNC(=O)c2ccccc2OC(F)F)cc1	i	i	54	i	i	i
Cc1sc2ncnc(NCCc3ccc(S(N)(=O)=O)cc3)c2c1C	i	nt	i	i	i	i
CC1CC(=O)c2cnc(NCC3CCCO3)nc2C1 (stereo not drawn)	i	i	i	i	i	i
Cc1cccc(N2CCN(C(=O)Cn3nc(Cc4ccncc4)c4ccccc4c3=O)CC2)c1C	nt	i	nt	nt	nt	nt
CCOC(=O)NC(Nc1ccc(S(N)(=O)=O)cc1)(C(=O)OCC)C(F)(F)F (stereo not drawn)	i	i	i	i	i	i
Cc1ccc([N+](=O)[O-])cc1NC(=O)c1ccc(-c2ccccc2)cc1	2.2	i	i	i	i	i
COc1ccc(C(C(=O)NC2CCCC2)N(C(=O)c2ccco2)c2ccc3c(c2)OCO3)cc1OC (stereo not drawn)	i	i	i	i	i	i
CCCCCC(=O)Nc1cccc(C2=NOC3(C2)C[C@H](C(N)=O)N(C(=O)CC#N)C3)c1 (stereo partly drawn)	nt	i	nt	nt	nt	nt
CC/C(=N\NS(C)(=O)=O)c1ccccc1	i	i	i	i	nt	i
COc1ccc(OCC(=O)Sc2ccc(C)cc2)cc1	i	i	i	i	i	68
Cc1cc(NC(=O)CSc2nnc(-c3ccc(Br)o3)n2Cc2ccccc2)no1	i	-5	66	i	i	58
CN(C)c1ccc(-c2nnn(CC(=O)Nc3ccccc3N3CCOCC3)n2)cc1	i	nt	90	i	i	i
Cn1c(NCc2cccs2)nc2ccccc21	i	i	i	i	i	52
Cc1c(C(=O)NCc2ccccn2)oc2ccccc12	i	i	i	i	i	i
Cn1ncc(C#N)c1/N=C/N1CCCC1	i	i	i	i	i	i
CCCn1c(N)c(C(=O)CSc2nc3ccccc3n2CCC#N)c(=O)n(C)c1=O	i	i	i	i	i	i
Cc1ccc(-n2nnnc2SCC(=O)N2CC(=O)Nc3ccccc32)cc1	i	i	i	i	i	51.5
CCc1nnc(NC(=O)c2cccc(OC)c2)s1	i	i	i	i	i	i
COc1ccccc1N1C(=O)C2C3C=CC(C3)C2C1=O (stereo not drawn)	i	i	i	i	i	i
COc1cccc(NC2C=CS(=O)(=O)C2)c1 (stereo not drawn)	nt	i	nt	nt	i	nt
Cc1nnc(SCC(=O)NCc2ccc3c(c2)OCO3)[nH]c1=O	i	i	67.6	i	i	i
O=C(CN(Cc1ccccc1F)S(=O)(=O)c1ccc(Cl)cc1)NCCC1=CCCCC1	i	i	i	i	i	i
SMILES	CYP2C9 activ	Cav32 inh	CYP2C9 inh	CYP2C19 activ	Pyk2 oligo antag	CYP2C19 inh
CCc1nnc(NC(=O)c2ccc(N(C)S(=O)(=O)c3ccccc3)cc2)s1	nt	i	nt	nt	i	nt
CC12CC(NC(=O)N1c1cccc(C(=O)NCc3ccc4c(c3)OCO4)c1)c1cc(Cl)ccc1O2 (stereo not drawn)	i	-3.69	78.7	i	i	59.2
Clc1ccc(-c2noc(CN3CCCC3)n2)cc1	i	i	i	i	i	55
Nc1c(S(=O)(=O)c2ccccc2)c2nc3ccccc3nc2n1/N=C/c1ccco1	i	i	i	i	i	i
Cc1ccsc1C(=O)Nc1ccc(C(=O)O)cc1	i	i	57	i	i	92
O=C(CSc1nnc(Cn2nnc3ccccc32)o1)N(Cc1ccc(Cl)cc1)c1ccccc1	i	-6	i	i	i	i
NNC(=O)CNC(=O)c1cccc(Br)c1	i	i	i	i	i	i
CCOC(=O)/C=C1\SCC(=O)N1CC(=O)Nc1ccc(C(C)C)cc1	i	-3.8	i	i	i	i
Cc1ccc(OCCn2ccc(=O)[nH]c2=O)cc1C	i	i	i	i	i	i
